# Source: PubChem BioAssay AID1159580 (chemical genetic matrix, 2015)
# Where “and” joins values, the source holds several entries; their conditions need not be identical. Identical values can stand only once. Among all 5,500 compounds or so, about 2,000 (36%) were called active. Inconclusive results (about 18%) are left out. Rule as the data show it: active = normalized growth mostly below about 0.91 (no sharp cut-off); inconclusive = no clear call, values can overlap the other calls; inactive = mostly above about 0.92. The list shows a part of the results.
# Test: chemical genetic growth profiling, strain panel (AID 1159580);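 also: tested at 20 µM; growth read once vehicle control cultures reached saturation at 30 °C; 1 = growth at the plate median or of vehicle wells; lower values mean less growth of the strain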
# Conditions: S. cerevisiae deletion strains, growth OD
smiles,measurement,setting,value
Cc1cccc(Nc2ccccc2C(=O)O)c1C,normalized growth,"locus YAL013W, strain DEP1, stronger effect = lower value",0.89 (active)
same,normalized growth,"locus YAL021C, strain ccr4, stronger effect = lower value",0.934 (inactive)
same,normalized growth,"locus YAL026C, strain drs2, stronger effect = lower value",0.929 (inactive)
same,normalized growth,"locus YAL030W, strain snc1, stronger effect = lower value",0.913 (active)
same,normalized growth,"locus YBL061C, strain skt5, stronger effect = lower value",0.924 (inactive)
same,normalized growth,"locus YBR009C, strain hhf1, stronger effect = lower value",0.951 (inactive)
same,normalized growth,"locus YBR021W, strain FUR4, stronger effect = lower value",0.853 (inactive)
same,normalized growth,"locus YBR023C, strain chs3, stronger effect = lower value",0.919 (inactive)
same,normalized growth,"locus YBR171W, strain sec66, stronger effect = lower value",0.843 (active)
same,normalized growth,"locus YBR229C, strain ROT2, stronger effect = lower value",0.912 (active)
same,normalized growth,"locus YBR231C, strain swc5, stronger effect = lower value",0.915 (inactive)
same,normalized growth,"locus YBR279W, strain paf1, stronger effect = lower value",0.921 (active)
same,normalized growth,"locus YCL011C, strain gbp2, stronger effect = lower value",0.922 (inactive)
same,normalized growth,"locus YCL016C, strain dcc1, stronger effect = lower value",0.913 (active)
same,normalized growth,"locus YCL029C, strain bik1, stronger effect = lower value",0.907 (active)
same,normalized growth,"locus YCL061C, strain MRC1, stronger effect = lower value",0.894 (active)
same,normalized growth,"locus YCL069W, strain vba3, stronger effect = lower value",0.912 (active)
same,normalized growth,"locus YCR088W, strain abp1, stronger effect = lower value",0.895 (active)
same,normalized growth,"locus YDL005C, strain med2, stronger effect = lower value",0.946 (inactive)
same,normalized growth,"locus YDL035C, strain GPR1, stronger effect = lower value",0.921 (inactive)
same,normalized growth,"locus YDL040C, strain nat1, stronger effect = lower value",0.92 (active)
same,normalized growth,"locus YDL074C, strain BRE1, stronger effect = lower value",0.898 (inactive)
same,normalized growth,"locus YDL101C, strain DUN1, stronger effect = lower value",0.994 (inactive)
same,normalized growth,"locus YDL134C, strain PPH21, stronger effect = lower value",0.904 (inactive)
same,normalized growth,"locus YDL185W, strain tfp1, stronger effect = lower value",0.984 (inactive)
same,normalized growth,"locus YDL192W, strain arf1, stronger effect = lower value",0.834 (active)
same,normalized growth,"locus YDR001C, strain nth1, stronger effect = lower value",0.893 (active)
same,normalized growth,"locus YDR069C, strain doa4, stronger effect = lower value",0.988 (inactive)
same,normalized growth,"locus YDR101C, strain arx1, stronger effect = lower value",0.885 (active)
same,normalized growth,"locus YDR137W, strain rgp1, stronger effect = lower value",0.739 (active)
same,normalized growth,"locus YDR150W, strain NUM1, stronger effect = lower value",0.894 (active)
same,normalized growth,"locus YDR159W, strain sac3, stronger effect = lower value",0.898 (inactive)
same,normalized growth,"locus YDR162C, strain NBP2, stronger effect = lower value",0.806 (active)
same,normalized growth,"locus YDR195W, strain ref2",1.08 (inactive)
same,normalized growth,"locus YDR297W, strain sur2, stronger effect = lower value",0.912 (active)
same,normalized growth,"locus YDR318W, strain mcm21, stronger effect = lower value",0.882 (active)
same,normalized growth,"locus YDR334W, strain swr1, stronger effect = lower value",0.908 (inactive)
same,normalized growth,"locus YDR335W, strain msn5, stronger effect = lower value",0.923 (inactive)
same,normalized growth,"locus YDR388W, stronger effect = lower value",0.869 (active)
same,normalized growth,"locus YDR392W, strain spt3, stronger effect = lower value",0.593 (active)
same,normalized growth,"locus YDR502C, strain sam2, stronger effect = lower value",0.864 (active)
same,normalized growth,"locus YEL003W, strain gim4, stronger effect = lower value",0.937 (inactive)
same,normalized growth,"locus YEL037C, strain rad23, stronger effect = lower value",0.909 (active)
same,normalized growth,"locus YEL061C, strain CIN8 (second series), stronger effect = lower value",0.887 (active)
same,normalized growth,"locus YEL061C, strain CIN8, stronger effect = lower value",0.904 (active)
same,normalized growth,"locus YER015W, strain faa2, stronger effect = lower value",0.936 (inactive)
same,normalized growth,"locus YER016W, strain bim1, stronger effect = lower value",0.918 (active)
same,normalized growth,"locus YER110C, stronger effect = lower value",0.859 (active)
same,normalized growth,"locus YER111C, strain swi4, stronger effect = lower value",0.907 (active)
same,normalized growth,"locus YER155C, strain BEM2 (second series), stronger effect = lower value",0.904 (inactive)
same,normalized growth,"locus YER155C, strain BEM2, stronger effect = lower value",0.868 (active)
same,normalized growth,"locus YER167W, strain BCK2, stronger effect = lower value",0.867 (active)
same,normalized growth,"locus YFR010W, strain ubp6, stronger effect = lower value",0.986 (inactive)
same,normalized growth,"locus YGL078C, strain dbp3, stronger effect = lower value",0.959 (inactive)
same,normalized growth,"locus YGL086W, strain mad1, stronger effect = lower value",0.884 (active)
same,normalized growth,"locus YGL167C, strain pmr1, stronger effect = lower value",0.851 (active)
same,normalized growth,"locus YGL173C, strain kem1, stronger effect = lower value",0.911 (inactive)
same,normalized growth,"locus YGL227W, strain vid30, stronger effect = lower value",0.917 (inactive)
same,normalized growth,"locus YGL240W, strain doc1, stronger effect = lower value",0.967 (inactive)
same,normalized growth,"locus YGL248W, strain PDE1, stronger effect = lower value",0.936 (inactive)
same,normalized growth,"locus YGL253W, strain hxk2, stronger effect = lower value",0.897 (active)
same,normalized growth,"locus YGR078C, strain PAC10, stronger effect = lower value",0.897 (inactive)
same,normalized growth,"locus YGR135W, strain pre9, stronger effect = lower value",0.858 (active)
same,normalized growth,"locus YGR229C, strain SMI1, stronger effect = lower value",0.729 (active)
same,normalized growth,"locus YGR252W, strain gcn5, stronger effect = lower value",0.854 (inactive)
same,normalized growth,"locus YHR013C, strain ard1, stronger effect = lower value",0.967 (inactive)
same,normalized growth,"locus YHR027C, strain rpn1, stronger effect = lower value",0.906 (active)
same,normalized growth,"locus YHR030C, strain SLT2, stronger effect = lower value",0.907 (active) and 0.891 (inactive)
same,normalized growth,"locus YHR079C, strain IRE1 (second series), stronger effect = lower value",0.887 (active)
same,normalized growth,"locus YHR079C, strain IRE1, stronger effect = lower value",0.883 (inactive)
same,normalized growth,"locus YHR094C, strain hxt1, stronger effect = lower value",0.872 (active)
same,normalized growth,"locus YHR129C, strain ARP1, stronger effect = lower value",0.911 (active)
same,normalized growth,"locus YHR142W, strain chs7, stronger effect = lower value",0.887 (inactive)
same,normalized growth,"locus YHR200W, strain rpn10, stronger effect = lower value",0.872 (active)
same,normalized growth,"locus YIL066C, strain RNR3, stronger effect = lower value",0.915 (inactive)
same,normalized growth,"locus YIL073C, strain SPO22, stronger effect = lower value",0.905 (inactive)
same,normalized growth,"locus YIL125W, strain kgd1, stronger effect = lower value",0.985 (inactive)
same,normalized growth,"locus YIR030C, strain dcg1, stronger effect = lower value",0.863 (active)
same,normalized growth,"locus YJL092W, strain hpr5, stronger effect = lower value",0.908 (active)
same,normalized growth,"locus YJL095W, strain BCK1 (second series), stronger effect = lower value",0.918 (active)
same,normalized growth,"locus YJL095W, strain BCK1, stronger effect = lower value",0.8 (inactive) and 0.923 (inactive)
same,normalized growth,"locus YJL115W, strain asf1, stronger effect = lower value",0.908 (inactive)
same,normalized growth,"locus YJL129C, strain trk1, stronger effect = lower value",0.697 (active)
same,normalized growth,"locus YJL134W, strain LCB3, stronger effect = lower value",0.894 (active)
same,normalized growth,"locus YJL154C, strain vps35, stronger effect = lower value",0.904 (active)
same,normalized growth,"locus YJL164C, strain tpk1, stronger effect = lower value",0.948 (inactive)
same,normalized growth,"locus YJL166W, strain qcr8, stronger effect = lower value",0.929 (inactive)
same,normalized growth,"locus YJL168C, strain set2, stronger effect = lower value",0.868 (active)
same,normalized growth,"locus YJL187C, strain SWE1 (second series), stronger effect = lower value",0.932 (inactive)
same,normalized growth,"locus YJL187C, strain SWE1, stronger effect = lower value",0.922 (active)
same,normalized growth,"locus YJR043C, strain POL32, stronger effect = lower value",0.942 (inactive)
same,normalized growth,"locus YJR066W, strain TOR1, stronger effect = lower value",0.81 (active)
